TDP1 cell noCPT – qHTS for Inhibitors of human tyrosyl-DNA phosphodiesterase 1 (TDP1): qHTS in cells in absence of CPT. Potency, µM (doses to about 46.2 µM), hits mostly inhibitors. actives 15% (n = 420,000). DT40 Tdp1-/- hTDP1 cells, no CPT, ATP luminescence, 48 h; note: nearly all actives have a fitted effect of over 55% in size
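Chicken DT40 Tdp1-/- cells complemented with human TDP1, screened without camptothecin (DMSO vehicle only), 400 cells/well. Compounds pin-transferred, cells incubated at 37 °C for at least 48 hr. Growth read as ATP-dependent luminescence (CellTiter-Glo, 30 min at RT).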
TDP1 cell CPT – DT40-hTDP1 cell growth loss with CPT; actives 12% (n = 420,000); chicken DT40 Tdp1-/-;hTDP1 cells + 20 nM CPT, ATP luminescence, 48 h; Potency, µM (titrated, usually from 46.2 µM), hits mostly inhibitors; note: nearly all actives have a fitted effect of over 55% in size
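Cell growth measured by CellTiter-Glo luminescence after a minimum 48 h, 37 C compound exposure with 20 nM CPT in Tdp1-knockout DT40 cells stably expressing hTDP1, seeded 400/well; qHTS titration format.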
S-ASM inh – human S-ASM enzyme inhibition; Potency, µM (highest dose often 57.5 µM), hits mostly inhibitors; P17405; placental ASM, HMU-PC fluorogenic substrate, 60 min; actives 0.006% (n = 340,000)
Target sequence (P17405 47-631 limits assumed): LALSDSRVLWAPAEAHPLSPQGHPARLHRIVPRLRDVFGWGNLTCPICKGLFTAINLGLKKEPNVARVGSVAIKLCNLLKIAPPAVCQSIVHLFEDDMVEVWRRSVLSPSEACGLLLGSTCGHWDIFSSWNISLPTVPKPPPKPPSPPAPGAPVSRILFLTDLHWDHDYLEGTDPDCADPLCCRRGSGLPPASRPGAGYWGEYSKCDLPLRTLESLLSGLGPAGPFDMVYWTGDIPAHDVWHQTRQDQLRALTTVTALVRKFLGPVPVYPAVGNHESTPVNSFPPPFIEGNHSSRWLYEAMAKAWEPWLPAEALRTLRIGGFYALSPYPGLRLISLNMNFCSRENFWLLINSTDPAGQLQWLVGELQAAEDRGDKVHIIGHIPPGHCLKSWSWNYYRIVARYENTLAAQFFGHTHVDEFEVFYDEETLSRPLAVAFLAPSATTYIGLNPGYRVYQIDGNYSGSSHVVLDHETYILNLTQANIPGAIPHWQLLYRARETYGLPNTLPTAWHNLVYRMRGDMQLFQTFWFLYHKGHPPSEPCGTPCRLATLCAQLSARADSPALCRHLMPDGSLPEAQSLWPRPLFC
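Steps: dispense placental human ASM, pin compound, wait 10 min at room temperature, add HMU-PC0 substrate at 9 uM final, incubate 60 min at 37 °C, add stop solution raising pH to 10, read fluorescence.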
TGFb SMAD3 inh – TGF-b pathway inhibition. HepG2 CAGA-GFP TGF-b/SMAD3 reporter, GFP fluorescence, 18 h; TGF-beta stimulated, 500 pg/mL final. Potency, µM (doses to about 46.1 µM), usual class: inhibitors. actives 1.2% (n = 410,000). AID 588855; note: nearly all actives have a fitted effect of over 65% in size
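HEPG2 CAGA-GFP reporter cells (1000/well, DMEM with 1% FBS) received compounds, then recombinant TGF-beta at 500 pg/mL final for 18 hours at 37 degrees C. Per-cell GFP summed per well was normalised to unstimulated and stimulated DMSO controls before curve fitting.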
IL1B secr inh – blocks inflammasome-driven IL-1 beta release; THP-1 LPS/ATP IL-1B secretion, AlphaLISA, 16 h; hits give low values; activity change, % at 57.5 µM; actives 4.7% (n = 360,000); in the data active = activity change below about -50%; inconclusive = mostly about -30% to -49%
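Secreted IL-1B measured by AlphaLISA bead assay after 16 h compound exposure of THP-1 cells; compounds (final up to 57.5 uM) added 1 h before LPS (250 ng/mL) and ATP (1.25 mM) stimulation; lower signal means less secretion.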
HepG2 viability – kills HepG2 cells in TGF-b inhibitor counter-screen; HepG2 CAGA-GFP viability, ATP luminescence, 18 h; Potency, µM (top dose mostly 46.1 µM), most hits filed as cytotoxic; actives 0.76% (n = 410,000); AID 588856
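CellTiter-Glo luminescence gave cytotoxicity after 18 hours at 37 degrees C. The cells were HepG2 CAGA-GFP in 1% FBS DMEM, stimulated with 500 pg/mL TGF-beta after compound addition. %Activity was normalised to no-cell wells (complete cell-killing) and DMSO (no toxicity), and curves were fitted and classified.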
Numbers stand for hits; – = inactive; ? = inconclusive; · = not tested or not shown; [ ] = remark or other dose. Rows were chosen to be rich in hits. Some 19% of all compounds tested hit in one or more screens of this group. Unless noted, calls come from the whole dose curve; as a rule, active = well fitted curve in the direction sought with a large enough effect; inconclusive = small, poorly fitted or top-dose-only effect, or another doubt; inactive = no such curve, though single readings can be large; an effect the other way counts as inactive or inconclusive.

SMILES	TDP1 cell noCPT	TDP1 cell CPT	S-ASM inh	TGFb SMAD3 inh	IL1B secr inh	HepG2 viability
O=C(COC(=O)CNS(=O)(=O)c1ccc(Br)cc1Cl)NC1CC1	–	–	–	–	–	–
Cc1ccc(CNC(=O)c2cnc(N3CCCCC3)c3ccccc23)cc1	16µM	?	·	11µM	·	–
CCN1C(=O)c2ccccc2Sc2ccc(NC(=O)N3CCN(c4cc(C)ccc4C)CC3)cc21	4.1µM	5.8µM	·	?	·	–
COc1ccc(NC(=O)c2cc(-c3ccco3)nc3ccccc23)cc1	?	–	–	–	–	–
COc1ccc(/C=C/C(=O)c2ccccc2O)cc1	?	?	–	–	–	–
O=C(NCCCn1cccn1)C1CCC(=O)N(Cc2ccccc2F)C1 (stereo not given)	–	–	–	–	–	–
CN(C)CCCNC(=O)C(=O)NCC1OCCN1S(=O)(=O)c1cc(F)ccc1F (stereo not given)	–	–	·	–	–	–
COc1ccc(C(=O)Sc2ccc(Cl)cc2)cc1OC	12µM	8.2µM	–	–	-84	–
N#Cc1c(-c2ccccc2)c(-c2ccccc2)nn(CC(=O)NNC(=O)Nc2ccc(Cl)cc2)c1=O	23.1µM	?	–	?	·	–
COCCn1c(C)nnc1SCC(=O)NNC(=O)c1ccc(Br)cc1	–	–	–	–	–	–
CC(C)c1ccc(Nc2c(-c3ccsc3)nc3ccc(Cl)cn23)cc1	?	?	·	–	·	–
Cc1ccccc1/C(=N\S(=O)(=O)c1ccc(Br)cc1)Nc1ccccc1	14.6µM	?	·	–	–	–
Cc1nc2c(oc3ccccc32)c(=O)o1	–	–	–	–	–	–
CC(=O)CCC(=O)N1CCCC(CNC(=O)c2ccc(-c3ccccc3)cc2)C1 (stereo not given)	?	?	–	–	–	–
CCc1ccc(S(=O)(=O)c2c(C(=O)c3ccccc3)cnc3ccc(CC)cc23)cc1	15µM	15µM	·	?	·	–
Cc1ccc(Nc2cc(=O)oc3ccccc23)c(C)c1	–	–	–	–	–	–
O=C(COC(=O)Cc1ccc(F)cc1)NC(=O)c1ccccc1	–	–	–	–	–	–
Fc1ccc(/C=C\c2nccc3c2[nH]c2ccccc23)cc1	?	?	–	?	-78	–
CN(C)S(=O)(=O)c1cccc(NC(=O)C2CCN(S(=O)(=O)c3cccs3)CC2)c1	?	?	–	–	–	–
O=C(O)C(c1ccccc1)C1CCCCC1O (stereo not given)	–	–	–	–	–	–
COc1ccc(S(=O)(=O)NCc2cccnc2)cc1NC(=O)c1ccccc1	–	–	–	–	–	–
Cn1cc(CN2CCC(Oc3ccc(C(=O)N4CCCC4)cc3)CC2)cn1	–	–	–	–	–	–
COc1cccc(CNC(=O)c2c(OC)cc(=O)n3c2CCN(C(=O)c2csc(C)n2)CC3)c1	–	–	·	·	·	·
CCOc1ccc(-n2c(=O)c3c4c(sc3n(CC(=O)NC(C)CC)c2=O)CCCCC4)cc1 (stereo not given)	–	–	·	–	·	–
CCOc1ccc(NC(=O)CN2CCN(CC(=O)Nc3ccccc3OCC)CC2)cc1	21µM	16µM	·	–	·	–
SMILES	TDP1 cell noCPT	TDP1 cell CPT	S-ASM inh	TGFb SMAD3 inh	IL1B secr inh	HepG2 viability
CN(C1=NS(=O)(=O)c2ccccc21)c1ccc(OC(=O)c2ccccc2)cc1	?	–	–	–	–	–
O=C(Nc1nc2ccccc2n1Cc1ccccc1)c1ccco1	21µM	21µM	–	–	–	–
CCOc1ccc(NC(C(=O)Nc2cccc(C(C)=O)c2)c2ccccc2)cc1 (stereo not given)	14.6µM	14.6µM	–	–	–	–
Cc1ccc(Cn2c(CCNc3nc(-c4ccc(C)cc4)cs3)nc3cc(C(=O)NCCCO)ccc32)cc1	15µM	21µM	–	–	–	–
C[C@H](CO)N1C[C@H](C)[C@H](CN(C)S(=O)(=O)c2cccc(F)c2)Oc2cc(Br)ccc2S1(=O)=O	20.6µM	25.9µM	·	–	–	–
CCOc1ccc(C(=O)N2CCN(c3cccc(Cl)c3)CC2)cc1	?	–	–	?	–	–
Cc1cc(C)cc(-n2c(SCC(=O)Nc3ccccc3)nc3c(oc4ccccc43)c2=O)c1	?	15µM	·	–	·	–
O=C(O)c1cn(-c2ccccc2)nc1-c1ccncc1	–	–	–	–	–	–
O=C(NC1CCCCC1)C(c1ccccc1)N(Cc1ccc2c(c1)OCO2)C(=O)c1cnsn1 (stereo not given)	?	21µM	–	–	-61	–
CCn1c(=O)c2cc(C(=O)NCc3cccs3)sc2c2ccccc21	?	–	–	–	–	–
COc1cc(C(C)=O)ccc1OCCCOc1cccc2cccnc12	?	18µM	–	–	–	–
Cc1n[nH]c(C)c1C(=O)CC1(O)C(=O)N(CCc2ccccc2)c2ccc(Cl)cc21 (stereo not given)	23µM	?	–	–	–	–
COC(=O)C1[C@H]2C(=O)N(Cc3cccs3)C[C@]23C=C[C@H]1O3 (stereo not given in full)	–	–	–	–	–	–
Cc1c(C(=O)NCc2cccc(Cl)c2)sc2nc[nH]c(=O)c12	?	?	·	–	·	–
Cc1ccc(Cn2c(-c3ccccc3)nc3ccccc32)cc1	?	?	·	–	·	–
O=[N+]([O-])c1ccc(N/N=C2\CC3CC=CC23)cc1 (stereo not given)	?	23.1µM	–	?	?	–
COc1ccc2cc(CNc3ccc(C)cc3)c(=O)n(CC(=O)Nc3cccc(C(F)(F)F)c3)c2c1	·	·	·	–	·	–
Cn1c(-c2ccc(F)cc2)cnc1NCc1ccc(C#N)cc1	16µM	?	–	–	–	–
COc1ccc2c(c1)-c1nc(NC(=O)c3cc(OC)c(OC)c(OC)c3)sc1CC2	18µM	?	·	–	·	–
CNc1ccc(C=O)cc1Br	–	–	·	–	·	–
O=C(CN1CCCN(Cc2ccc(F)cc2)S1(=O)=O)NCc1ccccc1Cl	16.4µM	?	·	?	·	–
CCCCCn1c(=O)[nH]c2cc(C(=O)Nc3cc(OC)cc(OC)c3)ccc2c1=O	23.1µM	13µM	·	–	·	–
Cc1ccccc1C(=O)Nc1nc2nc(-c3ccccc3)cc(=O)n2[nH]1	–	–	·	?	·	–
C/C(=N/NC(=O)c1cc2ccccc2cc1O)c1ccco1	13µM	26µM	–	?	–	–

Screening results as filed in PubChem.
